One assay relates to HACAT. In words: qHTS assay to identify novel small-molecules to repurpose for Merkel cell carcinoma treatment (AID 1296009). Note: nearly all actives have a fitted effect of over 60% in size. Note: potency is the fitted concentration of half-maximal effect. Conditions: MCC and control cell lines, CellTiter-Glo viability, 72 h; series mostly up to 44.8 µM. The procedure, abridged: (§1)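 CellTiter-Glo luminescence after 72 hr compound exposure at 37 degree celsius gave cell viability. Libraries NPC and MIPE were run as 8- and 11-point dose responses; RLUs normalized to DMSO (negative) and no-cell (cytotoxicity) controls.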

Another assay concerns MCC-13. Described as above. Conditions: MCC and control cell lines, CellTiter-Glo viability, 72 h; series mostly up to 46 µM. Summed up: as §1
(ATP-based viability assays read luminescence as a measure of living cells.)

The test system of another assay is MCC-26. Described as above. Conditions: MCC and control cell lines, CellTiter-Glo viability, 72 h; series mostly up to 46 µM. Summed up:
as §1

For a further assay, the system named is MKL-1. Described as above. Conditions: MCC and control cell lines, CellTiter-Glo viability, 72 h; series mostly up to 46 µM. Summed up:
as §1

The next assay has as its system MKL-2. Described as above. Conditions: MCC and control cell lines, CellTiter-Glo viability, 72 h; series mostly up to 46 µM. Summed up:
as §1

For a further assay, the system named is UISO. The description is as above. Conditions: MCC and control cell lines, CellTiter-Glo viability, 72 h; series mostly up to 46 µM. Summed up:
as §1

The test system of the next assay is WaGa. The assay is described as above. Conditions: MCC and control cell lines, CellTiter-Glo viability, 72 h; series mostly up to 46 µM. The procedure, abridged: as §1
The next assay deals with C33A. In words: Primary qHTS to identify gynecologic anti-cancer compounds using libraries of approved drugs and bioactive compounds (AID 1345084). Note: nearly all actives have a fitted effect of over 55% in size. Conditions: Gynecologic cancer cell panel viability, ATPlite luminescence, 48 h; series mostly up to 57.5 µM. The procedure, abridged: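 Five-point cytotoxicity, 48 h drug exposure at 37 C, 5% CO2, on cells seeded 16 h beforehand. ATP content read by ATPlite luminescence.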

Another assay concerns HEK293T. Put plainly: qHTS assay to identify novel small-molecules to repurpose for Merkel cell carcinoma treatment (AID 1296009). Note: nearly all actives have a fitted effect of over 60% in size. Note: potency is the fitted concentration of half-maximal effect. Conditions: MCC and control cell lines, CellTiter-Glo viability, 72 h; at 44.8 µM (top of the series) unless noted. Summed up: as §1
In general terms: In qHTS, concentration-response curves come from the screen itself.

Another assay concerns NIH3T3. The description is as above. Conditions: MCC and control cell lines, CellTiter-Glo viability, 72 h; series mostly up to 44.8 µM. The procedure, abridged: as §1

The values below come from PubChem BioAssay (NCATS).

Several values for one entry are separate records, joined by “and”; a condition that tells them apart may be missing. Identical values can stand only once. Results filed as inconclusive are left out. The source holds several records for some structures; these can differ, active in one and inactive in another. Activity calls are given as the source filed them. Calls come from the whole dose curve; as a rule, active = well fitted curve in the direction sought with a large enough effect; inconclusive = small, poorly fitted or top-dose-only effect, or another doubt; inactive = no such curve, though single readings can be large; an effect the other way counts as inactive or inconclusive.

With `Clc1ccc2c(c1)C(N1CCNCC1)=Nc1ccccc1O2`, in the assay with HACAT, the call was inactive. The Potency entry with MCC-13, in the assay with MCC-26, in the assay with MKL-1, in the assay on MKL-2, in the assay with UISO and in the assay on WaGa was “inactive” each time. In the assay on C33A, the Potency result is “inactive”.

For `CC1(CN2CCC(n3c(=O)[nH]c4ccccc43)CC2)OCc2ccccc2-n2cccc21` (centres undefined), the call in the assay on HACAT was inactive. Besides, the Potency entry in the assay with MCC-13, in the assay on MCC-26, with MKL-1, in the assay with MKL-2, in the assay with UISO and in the assay on WaGa was “inactive” throughout. The Potency entry in the assay on C33A was “inactive”.

Regarding `CC(C)NCC(O)COc1ccc(CCOCC2CC2)cc1` (centres undefined), the call in the assay with HACAT was inactive. Besides, the Potency result with MCC-13, in the assay on MKL-1, in the assay with MKL-2, with UISO, with WaGa and in the assay with C33A was “inactive” each time.

Regarding `CC(CCc1ccc(O)cc1)NCCc1ccc(O)c(O)c1` (centres undefined), the result in the assay with HACAT was inactive. Besides, the Potency result in the assay on MCC-13, with WaGa and with C33A was “inactive” each time. The Potency with MKL-1 was 7.5 µM (active); with MKL-2, 23.5 µM (active) and 11.9 µM (active).

Take `CCCCc1oc2ccccc2c1C(=O)c1cc(I)c(OCCN(CC)CC)c(I)c1`: in the assay on HACAT, the outcome was inactive. Also, the Potency result in the assay with MCC-13, in the assay on MCC-26, with UISO, with WaGa and in the assay on C33A was “inactive” each time. Moreover, the Potency in the assay with MKL-2 is 13.3 µM (active).

In the case of `CN1CCN(CCCN2c3ccccc3Sc3ccc(Cl)cc32)CC1`, in the assay on HACAT, the call was inactive. For the same compound, the Potency entry with MCC-13, with UISO and with C33A was “inactive” each time. For the same compound, the values for the Potency in the assay on MKL-1 and in the assay with MKL-2 were 16.6 µM (active) and 11.8 µM (active), respectively.

Turning to `Cn1cnc2c1c(=O)[nH]c(=O)n2C`, the outcome with HACAT was inactive. The Potency result in the assay with MCC-13, with MCC-26, in the assay on MKL-1, in the assay on MKL-2, in the assay with UISO and in the assay with WaGa was “inactive” each time. Moreover, in the assay with C33A, the Potency result was “inactive”.

With `Cc1ccc(-c2cc(C(F)(F)F)nn2-c2ccc(S(N)(=O)=O)cc2)cc1`, the result in the assay with HACAT was inactive. In addition, the Potency entry with MCC-13, in the assay with MCC-26, in the assay with MKL-1, with MKL-2, in the assay with UISO and in the assay on WaGa was “inactive” each time. The Potency result in the assay on C33A is “inactive”.

On to `COc1ccccc1OCCNCC(O)COc1cccc2[nH]c3ccccc3c12` (centres undefined), for which, in the assay on HACAT, the outcome was inactive. Further, the Potency entry in the assay on MCC-13, in the assay on MKL-1, with UISO, in the assay with WaGa and in the assay with C33A was “inactive” throughout. The Potency in the assay with MKL-2 was 16.8 µM (active).

As to `Cn1ccc2cc3c(cc21)CCN3C(=O)Nc1cccnc1`, the compound was called inactive in the assay on HEK293T and in the assay on NIH3T3. For the same compound, the Potency result in the assay on MCC-13, in the assay with MCC-26, in the assay with MKL-1, in the assay on MKL-2, with UISO and in the assay with WaGa was “inactive” each time. For the same compound, in the assay with C33A, the Potency result was “inactive”.

Consider `COc1nc(C)nc(Cl)c1NC1=NCCN1`, for which the result with HACAT was inactive. In addition, the Potency entry with MCC-13, in the assay with MKL-1, in the assay on MKL-2, in the assay with UISO, in the assay on WaGa and in the assay with C33A was “inactive” each time.

On to `Fc1ccc([C@@H]2CCNC[C@H]2COc2ccc3c(c2)OCO3)cc1`, for which the result in the assay with HACAT was inactive. Moreover, the Potency result in the assay on MCC-13, in the assay with MCC-26, with MKL-1, in the assay with MKL-2, in the assay on UISO and in the assay on WaGa was “inactive” throughout. Also, the Potency entry in the assay on C33A is “inactive”.

Consider `CN(C)CCC=C1c2ccccc2C=Cc2ccccc21`, for which, in the assay on HACAT, the call was inactive. Besides, the Potency entry with MCC-13, with MCC-26, with MKL-1, with UISO, with WaGa and with C33A was “inactive” in each case.

Turning to `NCCc1cnc[nH]1`, the result with HEK293T and in the assay on NIH3T3 was inactive. The Potency entry in the assay on MCC-13, in the assay on MCC-26, in the assay on MKL-1, in the assay with MKL-2, in the assay on UISO and with WaGa was “inactive” throughout. The Potency entry in the assay on C33A is “inactive”.

Regarding `CCCNCC(O)COc1ccccc1C(=O)CCc1ccccc1` (centres undefined), the compound was classed as inactive in the assay on HACAT. The Potency entry in the assay with MCC-13, with MKL-1, in the assay on MKL-2, in the assay on UISO, in the assay with WaGa and in the assay on C33A was “inactive” each time.

For `CCOC(=O)Nc1ccc(NCc2ccc(F)cc2)nc1N`, the Potency entry with MCC-13, with MCC-26, with MKL-1, with MKL-2 and with UISO was “inactive” in each case. Also, the compound was called inactive in the assay with NIH3T3. Also, the Potency in the assay with WaGa was 21.1 µM (active) and inactive.

Turning to `CN(C)CCCN1c2ccccc2CCc2ccc(Cl)cc21`, the outcome in the assay on HACAT was inactive. Further, the Potency entry in the assay with MCC-13, in the assay on MCC-26, in the assay with MKL-1 and with C33A was “inactive” in each case. Also, the Potency with MKL-2 and with WaGa was 18.7 µM (active) throughout.

Turning to `CN(C)C(=O)C(CCN1CCC(O)(c2ccc(Cl)cc2)CC1)(c1ccccc1)c1ccccc1`, the Potency entry in the assay on MCC-13, in the assay on MCC-26 and in the assay with MKL-1 was “inactive” in each case. Also, in the assay with MKL-2, the Potency was 18.7 µM (active).

With `CC(=O)OCC(CCn1cnc2cnc(N)nc21)COC(C)=O`, the compound was classed as inactive in the assay with HEK293T and in the assay with NIH3T3. For the same compound, the Potency result in the assay with MCC-13, with MCC-26, in the assay with MKL-1, in the assay with MKL-2, with UISO and with WaGa was “inactive” throughout. Besides, the Potency entry in the assay with C33A was “inactive”.

As for `COc1cc2nc(N3CCN(C(=O)C4COc5ccccc5O4)CC3)nc(N)c2cc1OC` (centres undefined), the compound was classed as inactive in the assay with HACAT and with NIH3T3. For the same compound, the Potency result in the assay with MCC-13, in the assay on MCC-26, in the assay on MKL-1, in the assay on MKL-2, in the assay on UISO and in the assay with WaGa was “inactive” in each case. In addition, the Potency entry in the assay with C33A was “inactive”.

On to `Cc1cnc(C(=O)NCCc2ccc(S(=O)(=O)NC(=O)NC3CCCCC3)cc2)cn1`, for which the outcome in the assay on HACAT was inactive. The Potency entry with MCC-13, with MKL-1, with MKL-2, in the assay on UISO, in the assay on WaGa and in the assay with C33A was “inactive” in each case.

Take `CCN1CCCC1CNC(=O)c1cc(S(=O)(=O)CC)c(N)cc1OC` (centres undefined): the call in the assay on HACAT and in the assay on NIH3T3 was inactive. In addition, the Potency result with MCC-13, with MKL-1, in the assay with MKL-2, in the assay on UISO, in the assay on WaGa and in the assay with C33A was “inactive” each time.

As for `Cc1cc(C(C)(C)C)cc(C)c1CC1=NCCN1`, the outcome with HACAT was “inactive; activator”. For the same compound, the Potency entry in the assay on MCC-13, in the assay on MKL-1, with MKL-2, in the assay with UISO, in the assay with WaGa and in the assay on C33A was “inactive” throughout. In addition, in the assay on NIH3T3, the result was inactive.

Turning to `O=c1c(-c2ccc(O)cc2)coc2cc(O)cc(O)c12`, the outcome in the assay on HACAT was inactive. Further, the Potency entry in the assay on MCC-13, in the assay on MKL-1, in the assay with MKL-2, with UISO and in the assay on C33A was “inactive” throughout. In addition, the Potency entry in the assay with WaGa was “inactive and 26.6 µM (active)”.

For the compound `CN1C2CCC1CC(OC(=O)C(CO)c1ccccc1)C2` (centres undefined), the result in the assay on HACAT was inactive. Moreover, the Potency entry in the assay with MCC-13, with MKL-1, in the assay with MKL-2, in the assay with UISO and with WaGa was “inactive” in each case.
